# Whole data set: some 2,900 compounds, median “NF-kB SEAP reporter activity, fold change vs agonist alone” near 0.99, cut for the highest 2% near 2.6. The entries come from a sample that favours the highest values as a whole.
# Key:
# [1] = system: RAW-Dual; assay: NF-kB SEAP reporter activity, fold change vs agonist alone; higher = enhanced NF-kB activity
# Summary of the method: (§1)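 Supernatant from RAW-Dual macrophages was read after 20 hours for IRF by QuantiLuc luminescence and for NF-κB by QuantiBlue absorbance at 620 nm. The cells (50,000 cells/well in DMEM, 384-well plates, 37 °C, 5% CO2) had received 50 nL of library stock by pin tool and, 1 h later, a PRR agonist. Reporter activity is expressed relative to agonist-alone wells as fold change, and wells were flagged cytotoxic if IncuCyte confluency was under 70% of agonist controls in both mask sets.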
# [2] = system: RAW-Dual; assay: NF-kB SEAP reporter activity, fold change vs agonist alone; cytotoxicity flag (confluency mask): cytotoxic (confluency <70% of control); library stock concentration (final ~1000-fold dilution): 10 mM; higher = enhanced NF-kB activity
# Summary of the method: as §1
# [3] = system: RAW-Dual; assay: NF-kB SEAP reporter activity, fold change vs agonist alone; cytotoxicity flag (confluency mask): not cytotoxic; library stock concentration (final ~1000-fold dilution): 10 mM; higher = enhanced NF-kB activity
# Summary of the method: as §1
# [4] = system: RAW-Dual; assay: NF-kB SEAP reporter activity, fold change vs agonist alone; cytotoxicity flag (confluency mask): not cytotoxic; library stock concentration (final ~1000-fold dilution): 2 mM; higher = enhanced NF-kB activity
# Summary of the method: as §1
# [5] = library stock concentration (final ~1000-fold dilution): 10 mM, cytotoxicity flag (confluency mask): cytotoxic (confluency <70% of control), agonist: Imiquimod (TLR7) […]
# [6] = library stock concentration (final ~1000-fold dilution): 10 mM, cytotoxicity flag (confluency mask): cytotoxic (confluency <70% of control), agonist: MPLA (TLR4) […]
# [7] = agonist: ODN 1826 (TLR9) 0.5 ug/mL
# [8] = agonist: Pam2CSK4 (TLR2/6) 0.1 ug/mL
# [9] = agonist: Pam3CSK4 (TLR2/1) 0.1 ug/mL
# [10] = library stock concentration (final ~1000-fold dilution): 10 mM, cytotoxicity flag (confluency mask): not cytotoxic, agonist: Imiquimod (TLR7) […]
# [11] = library stock concentration (final ~1000-fold dilution): 10 mM, cytotoxicity flag (confluency mask): not cytotoxic, agonist: MPLA (TLR4) […]
structure (smiles),measurement,setting,value
CC(C)(C)c1cc(C=C(C#N)C#N)cc(C(C)(C)C)c1O,NF-kB SEAP reporter activity,[1]; [5],1.7
same,NF-kB SEAP reporter activity,[1]; [6],2.56
same,NF-kB SEAP reporter activity,[2]; agonist: LPS (TLR4) 0.1 ug/mL,5.32
same,NF-kB SEAP reporter activity,[2]; [7],1.32
same,NF-kB SEAP reporter activity,[2]; [8],0.729
same,NF-kB SEAP reporter activity,[2]; [9],1.48
CC(C)(C)c1cc(C=C(C#N)C#N)cc(Br)c1O,NF-kB SEAP reporter activity,[1]; [5],2.04
same,NF-kB SEAP reporter activity,[1]; [6],2.25
same,NF-kB SEAP reporter activity,[2]; agonist: LPS (TLR4) 0.1 ug/mL,2.48
same,NF-kB SEAP reporter activity,[2]; [7],1.29
same,NF-kB SEAP reporter activity,[2]; [8],0.571
same,NF-kB SEAP reporter activity,[2]; [9],0.667
N#CC(C#N)=Cc1ccc(O)c(O)c1,NF-kB SEAP reporter activity,[1]; [10],0.89
same,NF-kB SEAP reporter activity,[1]; [11],1.33
same,NF-kB SEAP reporter activity,[3]; agonist: LPS (TLR4) 0.1 ug/mL,1.19
same,NF-kB SEAP reporter activity,[3]; [7],0.619
same,NF-kB SEAP reporter activity,[3]; [8],0.821
same,NF-kB SEAP reporter activity,[3]; [9],0.937
CN1C(=O)C23CC4(C56CC78SSC(CO)(C(=O)N7C5Nc5ccccc56)N(C)C8=O)c5ccccc5NC4N2C(=O)C1(CO)SS3 (stereo not drawn),NF-kB SEAP reporter activity,[1]; [5],0.117
same,NF-kB SEAP reporter activity,[1]; [6],0.183
same,NF-kB SEAP reporter activity,[2]; agonist: LPS (TLR4) 0.1 ug/mL,0.372
same,NF-kB SEAP reporter activity,[2]; [7],0.141
same,NF-kB SEAP reporter activity,[2]; [8],0.0829
same,NF-kB SEAP reporter activity,[2]; [9],0.196
CCc1c2c(nc3ccccc13)-c1cc3c(c(=O)n1C2)COC(=O)C3(O)CC (stereo not drawn),NF-kB SEAP reporter activity,[1]; [6],1.62
same,NF-kB SEAP reporter activity,[2]; agonist: LPS (TLR4) 0.1 ug/mL,0.384
same,NF-kB SEAP reporter activity,[2]; [7],2.29
same,NF-kB SEAP reporter activity,[2]; [8],0.788
same,NF-kB SEAP reporter activity,[2]; [9],0.641
CCC1(O)C(=O)OCc2c1cc1n(c2=O)Cc2cc3ccccc3nc2-1 (stereo not drawn),NF-kB SEAP reporter activity,"[1]; library stock concentration (final ~1000-fold dilution): 2 mM, cytotoxicity flag (confluency mask): not cytotoxic, agonist: Imiquimod (TLR7) […]",1.45
same,NF-kB SEAP reporter activity,"[1]; library stock concentration (final ~1000-fold dilution): 2 mM, cytotoxicity flag (confluency mask): not cytotoxic, agonist: MPLA (TLR4) […]",1.83
same,NF-kB SEAP reporter activity,[4]; agonist: LPS (TLR4) 0.1 ug/mL,4.12
same,NF-kB SEAP reporter activity,[4]; [7],1.47
same,NF-kB SEAP reporter activity,[4]; [8],1.05
same,NF-kB SEAP reporter activity,[4]; [9],1.74
C=CC1CN2CCC3(C(=O)Nc4ccccc43)C2CC1/C(=C\OC)C(=O)OC (stereo not drawn),NF-kB SEAP reporter activity,[1]; [10],0.91
same,NF-kB SEAP reporter activity,[1]; [11],1.1
same,NF-kB SEAP reporter activity,[3]; agonist: LPS (TLR4) 0.1 ug/mL,0.951
same,NF-kB SEAP reporter activity,[3]; [7],0.904
same,NF-kB SEAP reporter activity,[3]; [8],0.882
same,NF-kB SEAP reporter activity,[3]; [9],0.928
CC(=O)O.Cc1cc2c(C(C)C)c(O)c(O)c(C=O)c2c(O)c1-c1c(C)cc2c(C(C)C)c(O)c(O)c(C=O)c2c1O,NF-kB SEAP reporter activity,[1]; [10],0.906
same,NF-kB SEAP reporter activity,[1]; [11],0.963
same,NF-kB SEAP reporter activity,[3]; agonist: LPS (TLR4) 0.1 ug/mL,3.69
same,NF-kB SEAP reporter activity,[3]; [7],0.908
same,NF-kB SEAP reporter activity,[3]; [8],1.15
same,NF-kB SEAP reporter activity,[3]; [9],1.2
CC[C@H]1CN2CC[C@]3(C(=O)Nc4ccccc43)[C@@H]2C[C@@H]1/C(=C\OC)C(=O)OC,NF-kB SEAP reporter activity,[1]; [10],0.86
same,NF-kB SEAP reporter activity,[1]; [11],1.04
same,NF-kB SEAP reporter activity,[3]; agonist: LPS (TLR4) 0.1 ug/mL,1.21
same,NF-kB SEAP reporter activity,[3]; [7],1.05
same,NF-kB SEAP reporter activity,[3]; [8],0.949
same,NF-kB SEAP reporter activity,[3]; [9],1.03
COc1cc2c(c(OC)c1OC)-c1ccc(OC)c(=O)cc1C(NC(C)=O)CC2 (stereo not drawn),NF-kB SEAP reporter activity,[1]; [10],2.62
same,NF-kB SEAP reporter activity,[1]; [11],1.98
same,NF-kB SEAP reporter activity,[3]; agonist: LPS (TLR4) 0.1 ug/mL,4.93
same,NF-kB SEAP reporter activity,[3]; [7],3.47
same,NF-kB SEAP reporter activity,[3]; [8],2.44
same,NF-kB SEAP reporter activity,[3]; [9],2.52
CN1C2CCC1CC(OC(=O)C(CO)c1ccccc1)C2.CN1C2CCC1CC(OC(=O)C(CO)c1ccccc1)C2.O.O=S(=O)(O)O (stereo not drawn),NF-kB SEAP reporter activity,[1]; [10],0.838
same,NF-kB SEAP reporter activity,[1]; [11],0.986
same,NF-kB SEAP reporter activity,[3]; agonist: LPS (TLR4) 0.1 ug/mL,0.923
same,NF-kB SEAP reporter activity,[3]; [7],0.83
same,NF-kB SEAP reporter activity,[3]; [8],0.79
same,NF-kB SEAP reporter activity,[3]; [9],1.05
CC12CCC3C(CCC4=C(O)C(=O)CCC43C)C1CCC2=O (stereo not drawn),NF-kB SEAP reporter activity,[1]; [10],0.986
same,NF-kB SEAP reporter activity,[1]; [11],1.01
same,NF-kB SEAP reporter activity,[3]; agonist: LPS (TLR4) 0.1 ug/mL,1.17
same,NF-kB SEAP reporter activity,[3]; [7],1.21
same,NF-kB SEAP reporter activity,[3]; [8],1.07
same,NF-kB SEAP reporter activity,[3]; [9],1.23
Nc1ncnc2c1ccn2C1OC(CO)C(O)C1O (stereo not drawn),NF-kB SEAP reporter activity,[1]; [5],0.147
same,NF-kB SEAP reporter activity,[1]; [6],0.247
same,NF-kB SEAP reporter activity,[2]; agonist: LPS (TLR4) 0.1 ug/mL,0.531
same,NF-kB SEAP reporter activity,[2]; [7],0.19
same,NF-kB SEAP reporter activity,[2]; [8],0.0753
same,NF-kB SEAP reporter activity,[2]; [9],0.156
Cl.NCCc1ccc(S(=O)(=O)F)cc1,NF-kB SEAP reporter activity,[1]; [10],1.07
same,NF-kB SEAP reporter activity,[1]; [11],1.23
same,NF-kB SEAP reporter activity,[3]; agonist: LPS (TLR4) 0.1 ug/mL,1.6
same,NF-kB SEAP reporter activity,[3]; [7],1.01
same,NF-kB SEAP reporter activity,[3]; [8],1.03
same,NF-kB SEAP reporter activity,[3]; [9],1.9
